Values joined by “and” are separate entries in the source; they are usually repeats but may differ in a detail not shown here. Identical values can stand only once.
tested on: K562; test: cell viability relative to vehicle control; higher = less cytotoxic; details: 10 µM; SRSF2 genotype: SRSF2 P95H/wt
In short: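 Each screen used CRISPR-edited mutant and wild-type clones from four leukaemia lines. Compounds were acoustically dispensed at a single 10 µM dose, and CellTiter-Glo luminescence was read after 48 h with the supernatant first removed. Viability was analysed in Genedata Screener and given as percent of the on-plate vehicle control.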

Structure (SMILES)	cell viability
CN1CCN(C(=O)c2cc3cc(Cl)ccc3[nH]2)CC1	99% and 97.5%
OC[C@H]1O[C@H](OC[C@H]2O[C@H](O[C@]3(CO)O[C@H](CO)[C@@H](O)[C@@H]3O)[C@H](O)[C@@H](O)[C@@H]2O)[C@H](O)[C@@H](O)[C@H]1O [Raffinose]	97.9% and 96.4%
Cc1cc(C)nc(O)n1.O=C(Nc1ccc([N+](=O)[O-])cc1)Nc1ccc([N+](=O)[O-])cc1 [Nicarbazin]	100% and 101%
O=c1cc(-c2ccc(O)c(O)c2)oc2cc(O)c([C@@H]3O[C@H](CO)[C@@H](O)[C@H](O)[C@H]3O)c(O)c12 [Homoorientin]	90.2% and 85%
Clc1ccc(C(Cn2ccnc2)OCc2ccc(Sc3ccccc3)cc2)c(Cl)c1 (stereo unspecified) [Fenticonazole nitrate]	76.5% and 67.7%
O=c1cc(N2CCOCC2)oc2c(-c3ccc4c(c3)OCCO4)csc12	39.4% and 50.7%

From the supplement of paper PMC10981050
